Measurements taken from paper PMC5540273 (PLoS ONE, 2017).

Experiments:
Conditions in all cases: concentration: 1 μM,replicates: in singlicate; n = 1
ZAK = tested on: ZAK
ZAP70 = tested on: ZAP70
p38-alpha = tested on: T1, p38-alpha
T1 construct: gene MAPK14

p38-beta = tested on: T2, p38-beta
T2 construct: gene MAPK11

p38-delta = tested on: p38-delta
p38-gamma = tested on: T3, p38-gamma
T3 construct: gene MAPK12
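Note: KINOMEscan kinase panel screen.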

| Compound | %Inh (ZAK) | %Inh (ZAP70) | %Inh (p38-alpha) | %Inh (p38-beta) | %Inh (p38-delta) | %Inh (p38-gamma) |
| --- | --- | --- | --- | --- | --- | --- |
| CCN1CCN(CCCC(=O)Nc2n[nH]c3nc(-c4ccc(O)cc4)c(Br)cc23)CC1 [SB-731579] | 0% | 0% | 2% | 0% | 30% | 0% |
| COc1cc2c(Nc3ccc(NC(=O)c4ccccc4)cc3)ncnc2cc1OCCCN1CCOCC1 [GSK301329] | 8% | 0% | 0% | 0% | 11% | 0% |
| Cn1ccc2ncnc(Oc3ccc(NC(=O)Nc4cccc(C(F)(F)F)c4)c(Cl)c3)c21 | 14% | 0% | 0% | 44% | 35% | 10% |
| Cc1cccc2c(-c3ccncc3)c(-c3ccc(F)cc3)nn12.Cl [GW461487] | 0% | 5% | 98.3% | 22% | 39% | 17% |
| COc1cccc(CNC(=O)NC2CCN(c3ccnc(Nc4cc(OC)c(OC)c(OC)c4)n3)C2)c1 (stereo not drawn) [GSK1379765] | 26% | 43% | 12% | 0% | 44% | 1% |
| CC(=O)c1c(-c2ccncc2)[nH]c(-c2ccncc2)c1C [GW493036] | 34% | 48% | 34% | 0% | 49% | 19% |
| c1ccc(Oc2ccc(Nc3ccnc4ccc(-c5ccccn5)cc34)cc2)cc1 [GW407034] | 53% | 0% | 0% | 4% | 19% | 0% |
| C[C@@H](Oc1cc(-n2cnc3cc(-c4ccncc4)ccc32)sc1C(N)=O)c1ccccc1Cl [GSK479719] | 0% | 15% | 71% | 0% | 14% | 0% |
| OCCn1cc(-c2cnc3nnn(Cc4ccc5ncccc5c4)c3n2)cn1 | 0% | 0% | 0% | 20% | 0% | 0% |
| CS(=O)(=O)Nc1ccc(-c2ccnc3[nH]ccc23)cc1 [GSK993273] | 13% | 0% | 0% | 0% | 48% | 41% |
| CS(=O)c1ccc(-c2coc3ccc(-c4n[nH]c(=O)o4)cc23)cc1 (stereo not drawn) | 0% | 1% | 10% | 9% | 0% | 0% |
| NC(=O)c1ccc(-c2cc3ncnc(SCC(=O)O)c3s2)cc1 | 0% | 0% | 0% | 2% | 24% | 0% |
| Cn1ccc2ncnc(Oc3ccc(NC(=O)Nc4cccc(C(F)(F)F)c4)c(F)c3)c21 | 18% | 1% | 12% | 20% | 0% | 62% |
| C[C@@H]1CCN(C(=O)N2CCCC2)C[C@@H]1N(C)c1ncnc2[nH]ccc12 | 12% | 0% | 5% | 2% | 25% | 10% |
| CCn1c(-c2nonc2N)nc2cncc(CNC3CCNCC3)c21.Cl [SB-747651] | 7% | 32% | 0% | 0% | 44% | 10% |
| CN1CCN(CCNc2nc3cc(Oc4ccc(NC(=O)Nc5cc(C(F)(F)F)ccc5F)cc4)ccc3[nH]2)CC1.Cl.Cl [GW768504] | 2% | 12% | 0% | 7% | 0% | 27% |
| C[C@@H]1CNc2c(sc3ccc4nc(-c5ccc(O)cc5)ccc4c23)C(=O)N1 | 0% | 0% | 5% | 33% | 30% | 2% |
| Cc1cccc(-c2nc(Nc3ccncc3)c3sccc3n2)n1 [GW869641] | 27% | 14% | 31% | 17% | 0% | 32% |
| Cn1cc(-c2cccc3c(N)c(C(N)=O)nnc23)cn1 | 0% | 9% | 2% | 16% | 6% | 27% |

| Compound | %Inh (ZAK) | %Inh (ZAP70) | %Inh (p38-alpha) | %Inh (p38-beta) | %Inh (p38-delta) | %Inh (p38-gamma) |
| --- | --- | --- | --- | --- | --- | --- |
| CS(=O)(=O)c1cccc(CNc2nc(Nc3ccc4c(c3)[C@@H]3C[C@@H]4CNC3=O)ncc2C(F)(F)F)c1 | 0% | 58% | 0% | 0% | 69% | 10% |
| Cc1ccn2nc(-c3ccc(F)cc3)c(-c3ccncc3)c2c1.Cl [GW457859] | 0% | 0% | 99.7% | 18% | 52% | 30% |
| CN1CCN(CCCNc2nccc(-c3c(-c4ccc(F)cc4)nn4cc(C(N)=O)ccc34)n2)CC1 [GW622475] | 31% | 0% | 99.9% | 79% | 26% | 13% |
| Cc1ccc(CC(=O)N2CCc3cc(-c4cn(C)c5ncnc(N)c45)ccc32)cc1 [GSK2634758] | 21% | 0% | 0% | 0% | 8% | 0% |
| CN(c1ccccc1CNc1nc(Nc2ccc3c(c2)CC(=O)N3)ncc1C(F)(F)F)S(C)(=O)=O | 0% | 0% | 0% | 0% | 56% | 0% |
| Nc1nccc(-c2ccc3c(N)n[nH]c3c2)n1 [GSK1034945] | 1% | 0% | 0% | 0% | 36% | 0% |
| CCCC(=O)Nc1n[nH]c2ncccc12 [SB-601436] | 20% | 0% | 0% | 0% | 0% | 13% |
| COc1cc2ncn(-c3cc(OCC4CCCCC4)c(C(N)=O)s3)c2cc1OC [GSK204559] | 7% | 0% | 0% | 0% | 28% | 0% |
| CNC(=O)c1ccccc1Nc1nc(Nc2cccc(CS(C)(=O)=O)c2)ncc1C.O=CO [GSK1520489] | 0% | 0% | 0% | 0% | 2% | 0% |
| CSc1nccc(-c2c(-c3ccc(F)cc3)ncn2CCCN2CCOCC2)n1.Cl [SB-217146] | 0% | 8% | 67% | 0% | 0% | 2% |
| CC(C(=O)NC1CCN(c2ccnc(Nc3ccc(F)cc3)n2)C1)c1ccc(Cl)cc1 (stereo not drawn) [GSK1379713] | 5% | 0% | 8% | 0% | 5% | 0% |
| O=C(Nc1cccc(C(F)(F)F)c1)c1cccc(Oc2ccc3nccn3n2)c1 | 35% | 15% | 0% | 0% | 0% | 27% |
| NC(=O)Nc1sc(-c2ccc(F)cc2)cc1C(N)=O [GW789449] | 21% | 5% | 6% | 0% | 0% | 16% |
| Cn1ccc2ncnc(Oc3ccc(NC(=O)Nc4cc(C(C)(C)C)on4)c(Cl)c3)c21 | 87% | 0% | 97.2% | 78% | 36% | 56% |
| CC(=O)Nc1ccc(-c2cc3ncnc(SCC(=O)O)c3s2)cc1 | 40% | 2% | 12% | 1% | 29% | 0% |
| COC(=O)c1cccc(NC(=O)NC2CCN(c3ccnc(NCc4ccc(F)cc4)n3)CC2)c1 [GSK1379860] | 0% | 0% | 0% | 0% | 34% | 0% |
| Cl.c1ccc(Oc2ccc(Nc3ccnc4cc(-c5ccc(CN6CCNCC6)o5)ccc34)cc2)nc1 [GW567142] | 60% | 0% | 12% | 0% | 39% | 5% |
| COc1cc(Nc2nccc(N3CCC(NC(=O)c4cccc(C#N)c4)C3)n2)cc(OC)c1OC (stereo not drawn) [GSK1379751] | 0% | 45% | 23% | 0% | 22% | 0% |
